The source of these data is PubChem BioAssay (Tox21).

Each structure is given as a SMILES string. Values without a mark were called inactive. Records with an inconclusive call do not appear. Activity calls are given as the source filed them. Unless noted, the call rests on the fitted dose curve; in most records, active means well fitted curve in the direction sought with a large enough effect in the repeat runs; inconclusive means weak or mixed curves; inactive means no such curve, though single readings can be large; an effect the other way counts as inactive or inconclusive.

Test [1] concerns the target Thyrotropin receptor (Homo sapiens) (UniProt P16473). Nature of the test: qHTS assay to identify small molecule agonists of the thyroid stimulating hormone receptor (TSHR) signaling pathway (AID 1224843; calls by dose curve; further: nearly all actives have a fitted effect of over 45% in size). Put shortly: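 Using 15 concentrations per compound in triplicate, cAMP production was monitored in TSHR-HEK293 cells after 30 min compound incubation at RT; HTRF reagents followed, with fluorescence intensity recorded after 1 h.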
(In general: Quantitative high-throughput screening tests each substance at several concentrations.)

Test [2] in a line: qHTS assay to identify small molecule agonists of the hypoxia (HIF-1) signaling pathway (AID 1224846; active means well fitted activation curve with a large enough effect in the signal ratio in the repeat runs, not every such curve was filed as active; the % refers to the signal ratio). Put shortly:
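In ME-180 cells bearing an HRE-bla construct, 17 h treatment with DMSO-dissolved compounds at 37C was followed by CCF4-AM loading to quantify reporter induction.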

Test [3] is described as follows: qHTS assay to identify small molecule agonists of H2AX - cell viability counter screen (AID 1224847; calls by dose curve; further: top concentration of the series differs between compounds; nearly all actives have a fitted effect of over 30% in size). Put shortly: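 Cells plated first: CHO-K1, 1000 per well in 10% FBS medium, incubated overnight at 37C. Then 15-point compound titration added (final DMSO 0.76%) for 3 hr. Finally CellTiter-Glo added and luminescence read.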
A short description of test [4]: qHTS assay to identify small molecule agonists of the estrogen related receptor (ERR) signaling pathway from Tox21 library (AID 1224849; calls by dose curve; further: nearly all actives have a fitted effect of over 15% in size). As to conditions: ERR reporter cell line, ONE-Glo luciferase, 18 h; at 92.4 µM (top of the series) unless noted. The essentials:
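Reporter cells (ERR, NTP source) treated with Tox21 10K compounds 18 h, 37 C. Readout: ONE-Glo luminescence, 30 min RT.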

A short description of test [5]: qHTS RealTime-Glo MT Cell Viability Assay in HepG2 cells - 24 hour (AID 1224867). Further: nearly all actives have a fitted effect of over 50% in size. The essentials: (§1)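 qHTS, HepG2, 600 cells/well, RealTime-Glo (NanoLuc + prosubstrate) added with cells; 5 h preincubation; DMSO compound addition; 37 C; luminescence at 0/8/16/24/32/40 h.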
Test [6] in a line: qHTS RealTime-Glo MT Cell Viability Assay in HEK293 cells - 32 hour (AID 1224868). Further: nearly all actives have a fitted effect of over 50% in size. Further: potency means the concentration at half of the fitted maximal effect. The essentials:
(§2)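 Assay medium contained NanoLuc luciferase plus cell-permeant prosubstrate, added with HEK293 cells at 600 cells/well. After 5 h at 37 C/5% CO2 compounds were added; plates stayed at 37 C for 40 h with serial luminescence reads.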

A short description of test [7]: A CellTox Green Cytotoxicity Assay to monitor cytotoxicity in HEK293 cells - 0 hour (AID 1224869). Further: nearly all actives have a fitted effect of over 50% in size. Put shortly: (§3)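 Homogeneous no-lysis format: HEK293 cell suspension mixed with CellTox Green reagent, seeded, incubated 5 h at 37 C/5% CO2, then dosed by pintool with compound in DMSO.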
The nature of test [8]: qHTS RealTime-Glo MT Cell Viability Assay in HepG2 cells - 40 hour (AID 1224870). Further: nearly all actives have a fitted effect of over 50% in size. The essentials:
(§4)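 HepG2 cells mixed with RealTime-Glo MT reagents (NanoLuc plus cell-permeant prosubstrate) were seeded at 600 cells/well, incubated 5 h at 37 C/5% CO2, then pinned with compounds in DMSO; nonlytic luminescence tracked viability during 40 h treatment.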

Test [9] in a line: A CellTox Green Cytotoxicity Assay to monitor cytotoxicity in HEK293 cells - 40 hour (AID 1224871). Further: nearly all actives have a fitted effect of over 45% in size. The essentials: as §3
A short description of test [10]: qHTS RealTime-Glo MT Cell Viability Assay in HEK293 cells - 16 hour (AID 1224872). Further: nearly all actives have a fitted effect of over 50% in size. Further: potency means the concentration at half of the fitted maximal effect. The essentials:
as §2

The nature of test [11]: qHTS RealTime-Glo MT Cell Viability Assay in HepG2 cells - 8 hour (AID 1224873). Further: nearly all actives have a fitted effect of over 55% in size. Put shortly:
as §4

The nature of test [12]: qHTS RealTime-Glo MT Cell Viability Assay in HEK293 cells - 40 hour (AID 1224874). Further: nearly all actives have a fitted effect of over 50% in size. Further: potency means the concentration at half of the fitted maximal effect. The settings on record: RealTime-Glo luminescence; max response: stronger effect = lower value. Put shortly:
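Measured as luminescence from the same continuously cultured HEK293 wells at successive time points (0, 8, 16, 24, 32, 40 h) after compound addition. Reagent present from seeding; dosing at 5 h; incubation 37 C.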

Test [13] in a line: A CellTox Green Cytotoxicity Assay to monitor cytotoxicity in HEK293 cells - 24 hour (AID 1224875). Further: nearly all actives have a fitted effect of over 45% in size. Put shortly: as §3
The nature of test [14]: A CellTox Green Cytotoxicity Assay to monitor cytotoxicity in HepG2 cells - 16 hour (AID 1224876). Further: nearly all actives have a fitted effect of over 45% in size. Put shortly: (§5)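 Fluorescent DNA-binding dye, 600 HepG2 cells/well, 5 h preincubation then compound in DMSO; same plates read at 0–40 h, 37 C.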
Test [15] in a line: qHTS RealTime-Glo MT Cell Viability Assay in HepG2 cells - 32 hour (AID 1224877). Further: nearly all actives have a fitted effect of over 55% in size. The essentials: as §1
A short description of test [16]: A CellTox Green Cytotoxicity Assay to monitor cytotoxicity in HepG2 cells - 24 hour (AID 1224878). Further: nearly all actives have a fitted effect of over 45% in size. Put shortly:
as §5

A short description of test [17]: A CellTox Green Cytotoxicity Assay to monitor cytotoxicity in HepG2 cells - 40 hour (AID 1224879). Further: nearly all actives have a fitted effect of over 40% in size. Put shortly:
as §5

A short description of test [18]: qHTS assay to identify small molecule agonists of the hypoxia (HIF-1) signaling pathway - cell viability counter screen (AID 1224844; calls by dose curve; further: nearly all actives have a fitted effect of over 50% in size). Put shortly:
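Same wells as the HIF-1 reporter screen; ME-180 cells carrying HRE-bla, 17 hr treatment at 37C; CellTiter-Glo luminescence read after 30 min at room temperature.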

Test [19] can be described thus: qHTS assay to identify small molecule agonists of H2AX (AID 1224845; active means well fitted activation curve with a large enough effect in the signal ratio in the repeat runs, not every such curve was filed as active; the % refers to the signal ratio). The essentials:
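Wild-type CHO-K1 cells plated overnight, then exposed 3 hr at 37C to compounds at 15 concentrations (0.76% DMSO). Lysed, then HTRF anti-pH2AX(S139)-cryptate/anti-H2AX-d2 detection after 24 hr at room temperature; emissions 665 and 620 nm.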

Test [20] in a line: qHTS assay to identify small molecule antagonists of the estrogen related receptor (ERR) signaling pathway from Tox21 library (AID 1224848). Further: nearly all actives have a fitted effect of over 50% in size. The essentials: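 Tox21 10K compounds in DMSO tested for ERR pathway antagonism in NTP's ERR cell line; 18 h, 37 C exposure; ONE-Glo luminescence.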
On the % scale 0 is the no-effect control and ±100 the full control effect.

Sequence of Thyrotropin receptor (Homo sapiens) (P16473 whole entry, looked up): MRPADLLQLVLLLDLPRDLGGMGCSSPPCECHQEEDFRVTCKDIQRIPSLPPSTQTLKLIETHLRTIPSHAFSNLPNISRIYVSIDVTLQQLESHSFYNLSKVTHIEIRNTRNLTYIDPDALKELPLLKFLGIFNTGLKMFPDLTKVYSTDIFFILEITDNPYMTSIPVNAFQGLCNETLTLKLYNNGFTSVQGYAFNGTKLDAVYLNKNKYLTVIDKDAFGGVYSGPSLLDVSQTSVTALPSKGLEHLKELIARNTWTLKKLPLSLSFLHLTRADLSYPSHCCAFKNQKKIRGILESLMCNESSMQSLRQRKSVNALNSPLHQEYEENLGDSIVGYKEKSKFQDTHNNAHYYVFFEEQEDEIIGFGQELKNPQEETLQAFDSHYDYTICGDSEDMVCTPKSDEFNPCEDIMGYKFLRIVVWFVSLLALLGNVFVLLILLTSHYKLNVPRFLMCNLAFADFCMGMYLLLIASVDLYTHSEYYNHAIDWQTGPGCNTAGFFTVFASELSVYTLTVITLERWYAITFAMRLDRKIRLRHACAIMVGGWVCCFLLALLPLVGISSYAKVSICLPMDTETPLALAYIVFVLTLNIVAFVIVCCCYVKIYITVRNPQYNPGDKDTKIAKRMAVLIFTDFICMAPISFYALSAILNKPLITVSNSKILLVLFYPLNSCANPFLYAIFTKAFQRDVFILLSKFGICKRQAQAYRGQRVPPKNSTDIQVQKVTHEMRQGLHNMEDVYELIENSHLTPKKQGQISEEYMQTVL

For `CCOc1cc(OCC)c(C(C)=O)cc1OCC`, the Potency result in [1], in test [3], in [7], in test [8], in [9] and in [13] was “inactive” each time. Moreover, the Potency entry in test [14], in test [15], in [16] and in test [17] was “inactive” throughout. In addition, the molecule was called inactive in [2], in test [5] and in [11]. Further, in [4], the activity change, positive = activation is -33.9%. Also, the Potency in [6] was 21.5 µM (active); in [10], 19.2 µM (active); in test [12] it was 19.2 µM (active).
In the case of `C[Si](C)(C)O[Si](C)(C)O[Si](C)(C)C`, the Potency result in test [1], in [6], in [7], in test [8], in test [9] and in test [10] was “inactive” each time. Also, the Potency entry in [13], in [14], in [15], in [16] and in test [17] was “inactive” each time. Also, the call in [2], in test [5] and in [11] was inactive. Besides, in [12], the max response is 7.13%.
For `CCC(CC)C(=O)O`, the Potency result in [18], in test [19], in test [3], in test [6], in [8] and in test [9] was “inactive” in each case. The Potency entry in [10], in test [13], in [14], in test [15], in [16] and in test [17] was “inactive” throughout. The molecule was classed as inactive in test [2], in test [5] and in test [11]. The max response in test [12] was 15%.
In the case of `COc1cc(C)c(Cc2cnc(N)nc2N)cc1OC`, the Potency entry in [18], in test [19], in test [3], in [20], in test [6] and in [7] was “inactive” each time. For the same molecule, the Potency result in test [8], in test [9], in test [10], in [13], in test [14] and in test [15] was “inactive” in each case. In addition, the Potency result in test [16] and in [17] was “inactive” in each case. Besides, the outcome in test [2], in test [5] and in test [11] was inactive. In [4], the activity change, positive = activation is -2.44% [at 42.5 µM]. Further, the max response in test [12] was 5.82%.
On to `Cc1c(Cl)cccc1[N+](=O)[O-]`, for which the Potency result in test [18], in [19], in test [3], in [6], in test [7] and in test [8] was “inactive” throughout. The Potency entry in [10], in test [13], in test [14], in [15], in test [16] and in test [17] was “inactive” throughout. Moreover, the outcome in test [2], in test [5] and in test [11] was inactive. In addition, the max response in test [12] is -7.04%.
Take `Cc1ccc(Cl)c(OCC(O)CNC(C)(C)C)c1` (stereo not given): the Potency entry in test [18], in [19], in test [3], in test [6], in test [7] and in test [8] was “inactive” throughout. Further, the Potency result in [9], in [10], in [13], in [14], in [15] and in test [16] was “inactive” each time. The Potency result in test [17] is “inactive”. In addition, the molecule was called inactive in [2], in test [5] and in test [11]. Moreover, the max response in [12] was 1.75%.
Consider `CCc1cnc(C(=O)O)c(C(=O)O)c1`, for which the Potency entry in test [18], in test [19], in test [3], in [6], in test [7] and in test [9] was “inactive” each time. Further, the Potency result in [10], in [13], in test [14], in test [15] and in [17] was “inactive” throughout. In addition, the call in [2], in [5] and in test [11] was inactive. Moreover, the max response in test [12] is 5.23%.
